Measurements from PubChem BioAssay AID1009 (NMMLSC, 2008).
The whole screen tested about 190,000 compounds, of which about 200 (0.11%) were called active. Cut-off read from the data, not from the text of the source: active = inhibition above about 40%. For the sample, actives were picked, then their nearest neighbours and some compounds at random.

target: Induced myeloid leukemia cell differentiation protein Mcl-1 (Homo sapiens) (UniProt Q07820); assay: inhibitors of Bim peptide binding to Mcl-1, primary screen, biochemical, bead-based flow cytometry, multiplex (AID 1009); conditions: Bim peptide-Mcl-1 binding, at 10 µM, active compounds read high;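 note: 0% = no compound tracer wells and 100% = peptide blocker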
Sequence (Q07820 whole entry, looked up): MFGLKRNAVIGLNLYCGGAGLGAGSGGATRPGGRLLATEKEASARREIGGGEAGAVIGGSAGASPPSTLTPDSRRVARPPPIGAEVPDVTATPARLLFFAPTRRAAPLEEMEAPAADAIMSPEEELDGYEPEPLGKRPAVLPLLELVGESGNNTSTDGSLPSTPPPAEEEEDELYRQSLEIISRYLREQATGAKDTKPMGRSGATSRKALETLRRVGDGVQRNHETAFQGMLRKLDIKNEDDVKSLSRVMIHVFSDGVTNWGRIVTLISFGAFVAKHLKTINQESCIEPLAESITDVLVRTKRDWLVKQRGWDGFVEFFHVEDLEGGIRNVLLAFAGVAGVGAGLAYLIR

Structure (SMILES)	inhibition
COC(=O)c1cc(NC(=O)c2cccnc2)ccc1N1CCOCC1	-2% (inactive)
CC1CCC(C(C)C)C(=O)/C1=C\c1ccc(NC(=O)CCC(=O)O)cc1 (configuration not stated)	0% (inactive)
Cc1cc(C)c(C(N)=O)c(Cl)n1	0% (inactive)
Cc1nn(CC(=O)NCc2ccccn2)c(C)c1[N+](=O)[O-]	0% (inactive)
S=c1[nH]cc(-c2ccc(Cl)cc2)n1-c1ccccc1	3% (inactive)
CCC(=O)N1c2ccccc2NC2=C(C(=O)CCC2)C1c1ccco1 (configuration not stated)	0% (inactive)
Cc1ccccc1NC(=O)Cn1c(=O)n(CC2CCCO2)c(=O)c2ccccc21 (configuration not stated)	-1% (inactive)
COc1cccc(CNC(=O)c2n[nH]c3ccccc23)c1	0% (inactive)
Cc1ccc2nc(C)cc(N/N=C/c3ccc(F)cc3)c2c1	0% (inactive)
N#Cc1ccc(-c2nc3cc(C#N)c(C#N)cc3nc2-c2ccccc2)cc1C#N	1% (inactive)
COc1ccc(N2CCN(C(=O)C3CCN(S(=O)(=O)c4ccc(C)cc4)CC3)CC2)cc1	0% (inactive)
CC(=O)c1ccccc1NC(=O)CC1(CC(=O)O)CCCCC1	0% (inactive)
Fc1ccccc1CNC(=S)Nc1ccc(Cl)cc1	-14% (inactive)
COc1ccc(CC(NC(C)=O)C(=O)NC2CCN(C(=O)C3CC3)CC2)cc1OC (configuration not stated)	1% (inactive)
Cc1nc2ccccc2c(C)c1C(=O)c1ccc(F)cc1	0% (inactive)
CC(=O)Nc1ccc(S(=O)(=O)N(C)c2ccc(OCC(=O)OCC(=O)N3CCCCC3)cc2)cc1	-2% (inactive)
COc1ccc(Cl)cc1N(CC(=O)N/N=C/c1ccc(OCC(N)=O)cc1)S(C)(=O)=O	1% (inactive)
N#C/C(C(=S)Nc1ccccc1)=C1/NN=C(N2CCOCC2)N1c1ccccc1	0% (inactive)
O=C(Nc1nnc(-c2ccco2)o1)c1ccc(S(=O)(=O)N2CCOCC2)cc1	0% (inactive)
COc1ccc(C(=O)NC2(C(F)(F)F)NC(=O)N(CCCc3ccccc3)C2=O)c(OC)c1OC (configuration not stated)	-3% (inactive)
Cc1cc(C)nc(Nc2ncn[nH]2)n1	1% (inactive)
Cc1ccc(C(=O)NC(=S)Nc2ccc3[nH]c(=O)[nH]c3c2)cc1C	-2% (inactive)
CCOC(=O)N1CCC(c2cc(=O)n(-c3ccccc3)[nH]2)CC1	42% (active)
CCCN=C1NC(=O)C(CC(=O)NCCc2ccc(OC)c(OC)c2)S1 (configuration not stated)	-11% (inactive)
CC/C(=N\NC(=S)NC(C)C)c1ccc(OC(F)F)cc1	-2% (inactive)

Structure (SMILES)	inhibition
COC(=O)c1ccc(NC(=O)CSc2nncc3ccc(OC)c(OC)c23)cc1	1% (inactive)
CCCn1c(C(O)c2cc(OC)ccc2OC)nc2ccccc21 (configuration not stated)	80% (active)
COCCNC(=O)CCCn1c(=O)c2ccccc2n(Cc2cccc([N+](=O)[O-])c2)c1=O	0% (inactive)
Cc1ccc(Cl)c(NC(=O)CN2CCN(C=O)CC2)c1	0% (inactive)
CC(=O)Nc1ccc(-c2csc(NC=C3C(=O)OC(C)(C)OC3=O)n2)cc1	-8% (inactive)
Cc1ccc(OCC(=O)NNC(=S)NCc2ccccc2)cc1	0% (inactive)
CC1CCCC(NC(=O)c2cccc(N3CCCC3=O)c2)C1C (configuration not stated)	1% (inactive)
CN(C)c1ccc(C(CC(=O)O)C(=O)O)cc1 (configuration not stated)	-1% (inactive)
CCOCC(=O)Nc1ncc(S(=O)(=O)c2ccc([N+](=O)[O-])cc2)s1	0% (inactive)
Cc1ccc(C(=O)O)cc1NC(=O)c1ccc(Cn2nc(C)c(Cl)c2C)o1	1% (inactive)
Cc1c(C(=O)NC(=S)NCc2cccnc2)oc2ccccc12	0% (inactive)
CCc1[nH]nc(C(=O)N2CCCC(CNS(=O)(=O)c3cccs3)C2)c1C (configuration not stated)	0% (inactive)
COCCCNC(=S)N1CCCC(c2nc3cc(C)c(C)cc3[nH]2)C1 (configuration not stated)	6% (inactive)
CSc1nc2nc(-c3cccc(C(F)(F)F)c3)ccn2n1	5% (inactive)
Cc1ccc(OCC(=O)OC(C)CN(C)Cc2ccccc2)cc1 (configuration not stated)	0% (inactive)
Cc1ccc(S(=O)(=O)NCCC(c2ccccc2)c2ccccc2)cc1C(=O)O	1% (inactive)
O=C(COC(=O)Cn1cnc2ccccc2c1=O)NCC12CC3CC(CC(C3)C1)C2	-4% (inactive)
Cc1ccc(S(=O)(=O)N(C)CC(=O)OCC(=O)N2CC(=O)Nc3ccccc32)cc1	1% (inactive)
CCOC(=O)N1CCC(NC(=O)COc2cc(=O)n(C)c3ccccc23)CC1	-1% (inactive)
NC(=O)c1ccc(N2CCOCC2)nc1	1% (inactive)
O=C1CCC/C(=N\NC(=O)NC2CCCCC2)C1	1% (inactive)
Cc1ccc(Cl)cc1NC(=O)c1ccccn1	-2% (inactive)
Cc1ccc(NN=Nc2nc3c([nH]2)c(=O)n(C)c(=O)n3C)cc1	-7% (inactive)
O=[N+]([O-])c1ccc(F)cc1Oc1nc(-c2cccnc2)nc2ccccc12	4% (inactive)
CCOc1cc(CNCc2ccccn2)ccc1OCC(=O)NC(C)(C)C	-5% (inactive)

Structure (SMILES)	inhibition
CC(=O)N/N=C/c1cc2c(cc1[N+](=O)[O-])OCO2	-2% (inactive)
O=C(N/N=C/c1cc([N+](=O)[O-])ccc1O)/C(=C\c1cccs1)NC(=O)c1ccccc1	0% (inactive)
O=C(N/N=C/c1ccco1)c1ccc(NC(=O)C2CC2)cc1	-2% (inactive)
Cc1nc2cc(NCc3cccs3)ccc2n1C	-1% (inactive)
Cc1c(Cc2ccccc2)c(=O)oc2cc(OCC(N)=O)ccc12	0% (inactive)
CCc1cc(C(=O)OC)c(NC(=O)CC2Sc3ccc(C(F)(F)F)cc3NC2=O)s1 (configuration not stated)	-1% (inactive)
Cc1cc(C)n2nc(SCC(=O)NC(=O)NCc3ccco3)nc2n1	0% (inactive)
Cn1c(CCC(=O)OCC(=O)NCc2ccccc2Cl)nc(=O)c2ccccc21	-2% (inactive)
O=C(NCCCN1CCOCC1)c1ccc(N2CCCC2)c([N+](=O)[O-])c1	0% (inactive)
Nc1[nH][nH]c(=O)c1N=Nc1ccc2c(c1)OCO2	0% (inactive)
CCc1c(SCCC(=O)O)nc2ccccc2c1C	-1% (inactive)
O=C(/C=C/c1cnc2ccccc2n1)NC1CCCCCC1	-22% (inactive)
COc1cc(C(O)c2nc3ccccc3n2C)cc(OC)c1OC (configuration not stated)	0% (inactive)
CSc1ccc(/C=C/C(=O)NC23CC4CC(CC(C4)C2)C3)cc1	-2% (inactive)
CC(CO)NCC12CC3CC(CC(C3)C1)C2 (configuration not stated)	0% (inactive)
O=C(/C=C/c1ccc(Cl)cc1)N1CCN(c2ccccc2[N+](=O)[O-])CC1	-1% (inactive)
COc1ccc(-n2c(C)cc(C(=O)COC(=O)c3cc(OC)c(OC)cc3NC(=O)c3cccs3)c2C)cc1	-5% (inactive)
Cc1ccc(S(=O)(=O)N2CCN(C(=O)c3cccs3)CC2)cc1	-5% (inactive)
C=C(C)C1CC=C(C)/C(=N\NC(=O)CNc2ccccc2OC)C1 (configuration not stated)	0% (inactive)
C#CCOCCOCCOCCNc1nc(N2CCN(C(=O)[C@H](CCC(=O)O)n3cc(C(N)CO)nn3)CC2)nc(N2CCN(C(=O)[C@H](Cc3ccc(O)cc3)n3cc(C(N)[C@H](C)CC)nn3)CC2)n1 (some centres not stated)	0% (inactive)
O=C(O)c1cccc(NC(=S)N/N=C/c2c[nH]c3ccccc23)c1	-3% (inactive)
CCCNC(=O)NC(=O)COC(=O)CC(NC(N)=O)c1ccc(Cl)cc1 (configuration not stated)	-8% (inactive)
CCN(CC)S(=O)(=O)c1ccc(N2CCOCC2)c(NC(=O)C2COc3ccccc3O2)c1 (configuration not stated)	2% (inactive)
Cc1cc(OCCN2CCCC2)cc(C(C)C)c1	-3% (inactive)
Cc1n[nH]c(=O)nc1N/N=C/c1cccs1	-1% (inactive)

Structure (SMILES)	inhibition
O=c1[nH]c(CN2CCOCC2)nc2scc(-c3ccccc3)c12	0% (inactive)
CC1(C)CN(c2ccc(-c3ccnc4ncnn34)cc2)C1=O	-1% (inactive)
CN1CCN(CC#CCC2(O)c3ccccc3-c3ccccc32)CC1	-1% (inactive)
COc1ccnc(Oc2ccccc2)c1-c1ncn[nH]1	-2% (inactive)
Cc1ccc(CN2CCN(Cc3ccccc3-c3ccco3)CC2CCO)o1 (configuration not stated)	-1% (inactive)
CCO[C@H]1OC(C(=O)N2CCOCC2)=C[C@@H](c2ccc3c(c2)OCO3)[C@@H]1CCCO	-2% (inactive)
COc1ccc2oc(=O)c(C(=O)N3CCCC3)cc2c1	3% (inactive)
O=C(CCN1C(=O)/C(=C/c2cccs2)SC1=S)NNC(=O)c1cccc(O)c1	0% (inactive)
COc1ccc(-c2ccc(CNCCCN3CCOCC3)o2)cc1Cl	2% (inactive)
COc1ccc(C(=O)N2CCC(C(=O)Nc3ccc(C)cc3)CC2)cc1	-3% (inactive)
CCCNC(=O)OC[C@H]1O[C@H](CCO/N=C/[C@@H](NS(=O)(=O)c2ccc(C)cc2)[C@H](C)/C=C/CC(=O)OC)C=C[C@@H]1Oc1ccc(OC)cc1	-2% (inactive)
CCc1nn(CCCN2CCN(c3cccc(Cl)c3)CC2)c(=O)n1CCOc1ccccc1	0% (inactive)
C/C(=N/OC(=O)c1c(-c2c(F)cccc2Cl)noc1C)c1cnccn1	-2% (inactive)
O=C(NCc1ccc(F)cc1)C(c1ccccc1)N(C(=O)c1csnn1)C1CC1 (configuration not stated)	-1% (inactive)
CCCCC1S/C(=N/N=C/c2cccs2)NC1=O (configuration not stated)	-1% (inactive)
CCOc1cccc(/C=C/c2ccc3ccccc3n2)c1OC(C)=O	0% (inactive)
Cn1c(-c2sccc2OCc2cccc(C(F)(F)F)c2)n[nH]c1=S	-4% (inactive)
CC1(C)CC(=O)C(CC(=O)N2CCC(Cc3ccccc3)CC2)C(=O)C1	1% (inactive)
COc1ccc(Cl)cc1NC(=O)COC(=O)C(CC(C)C)N1C(=O)C2CC=CCC2C1=O (configuration not stated)	-1% (inactive)
Cc1ccc(-c2ccc(/C=C(\C#N)C(N)=S)o2)c([N+](=O)[O-])c1	0% (inactive)
COc1ccc(/C=N/OCC(=O)N(Cc2ccccc2)c2ccccc2C(=O)O)cc1	-1% (inactive)
O=C(CCN1C(=O)c2ccccc2C1=O)C1=NN[C@@H]2C(=O)N(c3ccc(F)cc3)C(=O)[C@H]12	-3% (inactive)
